A word on the AC50: it is the concentration at which the activity in the assay is half-maximal.

SMILES strings stand for the structures. Inconclusive results are not listed. The source made the active and inactive calls. The calls were made as follows: active = hit-call score of the fitted dose curve at least 0.9, where 1 is the maximum; inconclusive = response in the unintended direction; inactive = score below 0.9. Peptide text beside a SMILES is read from it.

The target in the first test is Peroxisome proliferator-activated receptor gamma (Homo sapiens) (UniProt P37231). The test can be described thus: OT_PPARg_PPARgSRC1_0480: Odyssey Thera (OT) 8-hour Protein-Complementation Assay for Peroxisome Proliferator-activated Receptor Gamma / SRC-1 Co-activator (AID 2283387).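 Also: nuclear to cytoplasmic split Venus YFP fluorescence ratio reporting PPARg SRC-1 interaction.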 In short, it runs like this: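 Protein-fragment complementation of split Venus YFP reports PPARg/SRC-1 interaction in HEK293T (transfected 48 h before treatment), exposed 8 h. Readout: N/C fluorescence ratio at 488 nm from imaging, Draq5 for segmentation, positive fit relative to DMSO.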
Chain of Peroxisome proliferator-activated receptor gamma (Homo sapiens) (P37231 whole entry, looked up, the tested form may be a part): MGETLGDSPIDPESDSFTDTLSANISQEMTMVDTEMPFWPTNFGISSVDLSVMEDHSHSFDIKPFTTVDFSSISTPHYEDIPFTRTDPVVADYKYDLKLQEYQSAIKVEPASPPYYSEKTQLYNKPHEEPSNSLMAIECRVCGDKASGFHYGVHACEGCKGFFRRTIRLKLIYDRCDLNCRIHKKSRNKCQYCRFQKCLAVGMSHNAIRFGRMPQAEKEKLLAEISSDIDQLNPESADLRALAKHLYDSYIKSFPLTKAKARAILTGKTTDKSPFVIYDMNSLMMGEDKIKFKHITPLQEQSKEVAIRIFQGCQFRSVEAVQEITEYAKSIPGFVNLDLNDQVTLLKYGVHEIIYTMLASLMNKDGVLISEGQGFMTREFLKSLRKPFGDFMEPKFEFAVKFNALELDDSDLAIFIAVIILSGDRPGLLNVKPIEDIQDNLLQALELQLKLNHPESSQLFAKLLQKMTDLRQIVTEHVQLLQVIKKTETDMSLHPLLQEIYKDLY
For `O=S(=O)(O)c1ccc(N=Nc2c(O)ccc3ccccc23)cc1`, the molecule was called inactive.
Same read-out and setting: in the case of `COC(=O)[C@H](Cc1ccccc1)NC(=O)[C@@H](N)CC(=O)O` (H-Asp-Phe-OMe) it was “inactive”; in that of `CC(C)COC(=O)CC(C(=O)OCC(C)C)S(=O)(=O)O` (stereo not given), “inactive”.
Still for that read-out and setting: next, `C/C=C/C=C/CCCCCCCO`: “inactive”; `CC(=O)/C=C/C1C(C)=CCCC1(C)C` (stereo not given): “inactive”.
Same read-out and setting: in the case of `CCCCCCCCCC[N+](C)(CCCCCCCCCC)CCC[Si](OC)(OC)OC` it was “inactive”.
As to `CC(=O)OC1CCCCC1C(C)(C)C` (stereo not given), the call was inactive.
On the same count and under the same terms, in the case of `O=c1c(O)c(-c2ccc(O)cc2O)oc2cc(O)cc(O)c12` it was “inactive”.
As to `CCc1cccc(C)c1N`, the call was inactive.
Take `Cc1c(C(=O)c2c[nH]n(C)c2=O)ccc(S(C)(=O)=O)c1C1=NOCC1`: the outcome was inactive.
As to `CCCCCCCO`, the molecule was called inactive.
Regarding `CC(C)c1cc(C(C)C)cc(C(C)C)c1`, the outcome was inactive.
For the molecule `CCCCC/C=C\C/C=C\CCCCCCCC(=O)O`, the AC50 is 12.7 µM (active).
As to `O=C(O)CC(C(=O)O)S(=O)(=O)O` (stereo not given), the call was inactive.
Same read-out and setting: next, `O=C(OCCc1ccccc1)c1ccccc1`: “inactive”; `CCOC(=O)c1ccccc1C`: “inactive”.
Same read-out and setting: in the case of `CC(=O)OCc1ccccc1` it was “inactive”; in that of `COC(=O)c1ccccc1C`, “inactive”.
On the same count and under the same terms, in the case of `CC(=O)OC(C)c1ccccc1` (stereo not given) it was “inactive”.
In the case of `O=C(Oc1ccccc1)c1ccccc1O`, the molecule was classed as inactive.
Still for that read-out and setting: in the case of `CCOC(=O)c1ccc(C)cc1` it was “inactive”; in that of `O=C(O)C1CCC(C(=O)O)CC1` (stereo not given), “inactive”; in that of `C=CCOC(=O)c1ccc(C(=O)OCC=C)c(C(=O)OCC=C)c1`, “inactive”.
Same read-out and setting: next, `CCCC(CC)c1ccccc1` (stereo not given): “inactive”.
The same measure, in the same setting: in the case of `CC(C)(C)C1CCC(=O)CC1` it was “inactive”; in that of `Fc1ccc(Br)cc1`, “inactive”; in that of `CCCCNC(=S)NCCCC`, “inactive”.
For `Cc1cc(C)n(CO)n1`, the molecule was classed as inactive.
Same read-out and setting: next, `CC12CCC(CC1)C(C)(C)O2`: “inactive”; `CCCCNS(=O)(=O)c1ccccc1`: “inactive”.

Another test shares this target. Put plainly: OT_PPARg_PPARgSRC1_1440: Odyssey Thera (OT) 24-hour Protein-Complementation Assay for Peroxisome Proliferator-activated Receptor Gamma/ SRC-1 Co-activator (AID 2283388).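 Also: nuclear to cytoplasmic ratio of reconstituted Venus YFP fluorescence in fixed imaged cells.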 The method in brief: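 Cells carrying the PPARg/SRC-1 fragment-complementation reporter receive compound for 24 hours, are fixed and counterstained with Draq5, then imaged. Increased nuclear relative to cytoplasmic YFP fluorescence above DMSO baseline indicates binding activity.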
As for `O=S(=O)(O)c1ccc(N=Nc2c(O)ccc3ccccc23)cc1`, the molecule was called inactive.
In the case of `COC(=O)[C@H](Cc1ccccc1)NC(=O)[C@@H](N)CC(=O)O` (H-Asp-Phe-OMe), the call was inactive.
The same measure, in the same setting: next, `CC(C)COC(=O)CC(C(=O)OCC(C)C)S(=O)(=O)O` (stereo not given): “inactive”.
Still for that read-out and setting: in the case of `C/C=C/C=C/CCCCCCCO` it was “inactive”; in that of `CC(=O)/C=C/C1C(C)=CCCC1(C)C` (stereo not given), “inactive”; in that of `CCCCCCCCCC[N+](C)(CCCCCCCCCC)CCC[Si](OC)(OC)OC`, “inactive”.
Still for that read-out and setting: next, `CC(=O)OC1CCCCC1C(C)(C)C` (stereo not given): “inactive”.
For `O=c1c(O)c(-c2ccc(O)cc2O)oc2cc(O)cc(O)c12`, the result was inactive.
Same read-out and setting: next, `CCc1cccc(C)c1N`: “inactive”; `Cc1c(C(=O)c2c[nH]n(C)c2=O)ccc(S(C)(=O)=O)c1C1=NOCC1`: “inactive”.
The same measure, in the same setting: next, `CCCCCCCO`: “inactive”; `CC(C)c1cc(C(C)C)cc(C(C)C)c1`: “inactive”.
On the same count and under the same terms, next, `CCCCC/C=C\C/C=C\CCCCCCCC(=O)O`: “inactive”; `O=C(O)CC(C(=O)O)S(=O)(=O)O` (stereo not given): “inactive”.
Take `O=C(OCCc1ccccc1)c1ccccc1`: the molecule was classed as inactive.
Still for that read-out and setting: next, `CCOC(=O)c1ccccc1C`: “inactive”; `CC(=O)OCc1ccccc1`: “inactive”.
On to `COC(=O)c1ccccc1C`, for which the molecule was called inactive.
The same measure, in the same setting: next, `CC(=O)OC(C)c1ccccc1` (stereo not given): “inactive”.
On the same count and under the same terms, next, `O=C(Oc1ccccc1)c1ccccc1O`: “inactive”; `CCOC(=O)c1ccc(C)cc1`: “inactive”; `O=C(O)C1CCC(C(=O)O)CC1` (stereo not given): “inactive”.
On the same count and under the same terms, in the case of `C=CCOC(=O)c1ccc(C(=O)OCC=C)c(C(=O)OCC=C)c1` it was “inactive”.
In the case of `CCCC(CC)c1ccccc1` (stereo not given), the molecule was called inactive.
On to `CC(C)(C)C1CCC(=O)CC1`, for which the molecule was called inactive.
Still for that read-out and setting: in the case of `Fc1ccc(Br)cc1` it was “inactive”; in that of `CCCCNC(=S)NCCCC`, “inactive”.
Same read-out and setting: in the case of `Cc1cc(C)n(CO)n1` it was “inactive”; in that of `CC12CCC(CC1)C(C)(C)O2`, “inactive”; in that of `CCCCNS(=O)(=O)c1ccccc1`, “inactive”.
